# From PubChem BioAssay
# Shown are actives, neighbours in structure and some others; about 15% of the full set was active somewhere.
# TDP1 cell noCPT: qHTS for Inhibitors of human tyrosyl-DNA phosphodiesterase 1 (TDP1): qHTS in cells in absence of CPT. DT40 Tdp1-/- hTDP1 cells, no CPT, ATP luminescence, 48 h. Potency, µM (top dose mostly 46.2 µM), inactives show top-dose activity change, negative = growth inhibition, most hits filed as inhibitors. 420,000 tested, 15% active. AID 686978, 2013; also: nearly all actives have a fitted effect of over 55% in size
#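 No-CPT arm: Tdp1-/-;hTDP1 DT40 cells (400/well) plus compounds, incubated ≥48 hr at 37 °C. Readout CellTiter-Glo luminescence.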
# ELG1 DNA repair: ELG1-dependent DNA repair inhibition | AID 504467 | 330,000 tested, 2.3% active | HEK293T ELG1-luciferase reporter, luminescence, 16 h; DNA damage induced by 5-fluorouridine | Potency, µM (titrated, usually from 46.1 µM), for the others: at the highest dose activity change, negative = inhibition, actives largely listed as inhibitors; also: nearly all actives have a fitted effect of over 55% in size
#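 DMSO vehicle served as the neutral condition. Each well held 2,000 cells given 5-fluorouridine plus compound; after 16 hr at 37 °C/5% CO2, ONE-Glo was added and luciferase measured 30 min later.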
# 12-LOX inh: ALOX12 (human) lipoxygenase inhibition; 580,000 tested, 1.1% active; purified 12hLO, xylenol orange hydroperoxide absorbance; Potency, µM (series often up to 108 µM), inactives show at the highest dose activity change, negative = inhibition, usual class: inhibitors; AID 1671190
# Target sequence (P18054 whole entry, looked up): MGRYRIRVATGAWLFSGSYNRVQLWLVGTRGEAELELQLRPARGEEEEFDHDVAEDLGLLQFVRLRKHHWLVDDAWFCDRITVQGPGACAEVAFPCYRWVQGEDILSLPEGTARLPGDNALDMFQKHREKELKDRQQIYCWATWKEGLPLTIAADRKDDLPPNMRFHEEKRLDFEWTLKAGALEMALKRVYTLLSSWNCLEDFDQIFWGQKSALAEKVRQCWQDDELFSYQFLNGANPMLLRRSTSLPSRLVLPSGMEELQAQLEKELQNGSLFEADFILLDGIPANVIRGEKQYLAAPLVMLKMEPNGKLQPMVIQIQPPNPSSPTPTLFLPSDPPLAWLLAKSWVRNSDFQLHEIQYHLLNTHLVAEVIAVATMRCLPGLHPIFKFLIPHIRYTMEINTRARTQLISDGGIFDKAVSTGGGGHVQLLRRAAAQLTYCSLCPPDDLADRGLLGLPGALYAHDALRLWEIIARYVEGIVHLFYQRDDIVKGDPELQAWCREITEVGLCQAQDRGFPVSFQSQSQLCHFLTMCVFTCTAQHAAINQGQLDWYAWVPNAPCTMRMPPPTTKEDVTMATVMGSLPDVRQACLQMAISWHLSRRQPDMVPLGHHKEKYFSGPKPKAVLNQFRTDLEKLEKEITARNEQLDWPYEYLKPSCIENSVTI
#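 Purified human 12hLO at 150 nM in 25 mM Hepes, 0.01% Triton X-100, pH 7.0, preincubated 15 min at room temperature with compound. Reaction started with 40 uM arachidonic acid, 30 min at room temperature. Hydroperoxide measured by Fe-xylenol orange, 573/405 nm absorbance ratio.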
# VP16 counter: Gal4-VP16 reporter inhibition counter-screen | Drosophila S2 Gal4-VP16 UAS-luciferase, luminescence, 20 h | Potency, µM (doses to about 53.6 µM), without a hit: at the top dose activity, negative = inhibition, usual class: inhibitors | 310,000 tested, 3.5% active | AID 2546;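 also: Gal4-VP16 expression switched on by copper sulfate through the metallothionein promoter; nearly all actives have a fitted effect of over 50% in size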
# RORg inh: inhibitors of mouse ROR gamma transcriptional activity; P51450; Potency, µM (doses to about 53.6 µM), without a hit: top-dose activity change, negative = inhibition, most hits filed as inhibitors; AID 2551; Drosophila S2 Gal4-RORgamma UAS-luciferase reporter, 20 h; 310,000 tested, 5.4% active; also: nearly all actives have a fitted effect of over 60% in size
#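 In this cell-based reporter format, copper sulfate (700 uM final) drives Gal4–ROR gamma fusion expression from a metallothionein promoter in Drosophila Schneider cells; compounds preincubated 1 hr, reporter read after 20 hr at ambient temperature.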
# DT40 TDP1 CPT: growth inhibition of DT40 Tdp1-/-;hTDP1 cells with camptothecin (screen for TDP1 inhibitors); chicken DT40 Tdp1-/-;hTDP1 cells + 20 nM CPT, ATP luminescence, 48 h; Potency, µM (series often up to 46.2 µM), inactives show top-dose activity change, negative = growth inhibition, most hits filed as inhibitors; 420,000 tested, 12% active; also: nearly all actives have a fitted effect of over 55% in size
#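 Chicken DT40 Tdp1-/- cells complemented with human TDP1, 400 cells/well, exposed to compounds plus 20 nM camptothecin for at least 48 h at 37 C; viability read as ATP content by CellTiter-Glo luminescence.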
# * hit, by the source's call; ? = inconclusive; . = no result shown; [ ] = remark or other dose. Calls follow the shape of the dose curve; as a rule, active = well fitted curve in the direction sought with a large enough effect; inconclusive = small, poorly fitted or top-dose-only effect, or another doubt; inactive = no such curve, though single readings can be large; an effect the other way counts as inactive or inconclusive. % is scaled to controls: 0 for no effect and ±100 for the full control effect; potency is read from the fitted curve at half-maximal effect.
SMILES,TDP1 cell noCPT,ELG1 DNA repair,12-LOX inh,VP16 counter,RORg inh,DT40 TDP1 CPT
Cc1ccc(-c2csc3nc[nH]c(=S)c23)cc1C,21µM*,-28%,28µM*,?,0.45µM*,7.3µM*
O=C(/C=C/c1ccccc1)C1=C(O)C(=O)N(CCO)C1c1ccc2c(c1)OCO2 (stereo not drawn),18%,-10%,7.9µM*,-13%,-21%,12%
CC1=CCC(/C=N/NC(N)=O)CC1 (stereo not drawn),.,.,15%,.,.,.
CC1CN(CCOCCOc2ccccc2-c2ccccc2)CC(C)O1 (stereo not drawn),23µM*,-11%,?,1%,-42%[1.91 µM],?
Cc1ccc(C)n1-c1nnc(N2CCC(C(=O)Nc3ccccc3Br)CC2)s1,16µM*,.,-13%,.,.,?
CCCCn1nc2cc(C(=O)NCc3ccccc3OC)ccc2c1OCC,-13%,?,-6%,-14%,22%,-23%
COc1ccc(-c2cc(C(C)=O)c(C)n2CCC(=O)Nc2ccc(C(F)(F)F)cc2)cc1,13µM*,.,-17%,.,.,12µM*
Cc1ccccc1OCC(=O)Nc1ccc(N2CCN(C(=O)c3ccco3)CC2)cc1,21µM*,21µM*,1%,-2%,?,?
CN(C)c1ccc(C=C2C=C(c3ccccc3)OC2=O)cc1,10µM*,.,?,.,.,18µM*
O=[N+]([O-])c1ccc(OCCn2cnc3ccccc32)cc1,?,-4%,0%,6%,8%,-14%
COc1ccccc1N1CCN(C2CCCCC2NS(=O)(=O)c2ccc(Cl)cc2)CC1 (stereo not drawn),23µM*,?,.,-11%,4%,23µM*
CC(C)C(=O)NC1CCC(c2ccccc2)CC1 (stereo not drawn),.,.,-28%,.,.,.
C=CCOc1ccccc1CN1CCC(Cc2ccccc2)CC1,?,-20%,?,-12%,-21%,?
Cc1cc(C)n(-c2nc3ccccc3c(=O)n2OCC(N)=O)n1,-4%,14%,0%,20µM*,6.3µM*,0%
Clc1ccccc1C1CC(c2ccccc2)Nc2ncnn21 (stereo not drawn),?,11%,426%,-17%,?,15µM*
COc1ccccc1Cn1c(=S)[nH]c2cc(C(=O)NCC3CCCO3)ccc2c1=O (stereo not drawn),?,?,6%,?,13µM*,?
O=C(CC1C(=O)NCCN1C(=O)CN1CCN(c2ncccn2)CC1)Nc1ccc(F)cc1 (stereo not drawn),.,.,-1%,.,.,.
O=C(NCCc1cccs1)C1CC(c2c(Cl)cccc2Cl)=NO1 (stereo not drawn),7.3µM*,?,-12%,2%,?,4.1µM*
CC1CCCN(S(=O)(=O)c2ccc(-c3nc(C#N)c(NCc4ccco4)o3)cc2)C1 (stereo not drawn),.,.,7%,.,.,.
CC1(C)CC(=O)C2=C(C1)OC(N)=C(C#N)C21C(=O)N(Cc2ccccc2Cl)c2ccccc21 (stereo not drawn),23µM*,-18%,163%,-2%,1%,?
COc1cccc(CC(=O)OCC(=O)Nc2nnc(-c3ccccc3)o2)c1,-3%,5%,-2%,.,.,-7%
O=C(NCC(=O)N(Cc1ccsc1)C1CC1)c1ccccc1,.,.,-4%,.,.,.
CCOc1ccc(CN(C)CC(=O)Nc2ccc(F)c(Cl)c2)cc1,.,.,76%,.,.,.
COc1cc(NC(=O)CSc2ccc(-c3sc(-c4ccccc4)nc3C)nn2)cc(OC)c1,16µM*,.,-20%,.,.,-87%
CCC(=C(c1ccc(OC)cc1)c1ccc(OC)cc1)c1cn(CC(O)CN(CCO)CCO)c2ccccc12 (stereo not drawn),21µM*,?,?,-6%,?,?
